Assay results from PubChem BioAssay AID2716 (Broad Institute, 2010).
In all, about 320,000 compounds went through this assay and about 3,300 (1%) were called active. The entries come from a sample that favours actives as a whole. A number with no mark means an inactive call.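 Rule for the calls: active = every valid replicate shows activation above 250% relative to neutral control wells; inactive = the rest, any valid replicate at or below 250%.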

assay: yeast Mot1-301 growth rescue at high temperature, primary screen, SUMOylation pathway inhibitor project, S. cerevisiae, ATP luminescence, 38.5C (AID 2716);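 note: OY570 slx delta 5 strain wells were the positive control but not used for scaling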; details: S. cerevisiae Mot1-301 growth rescue, at 18.8 µM, active compounds read high, percent above DMSO median, 100 means doubled

Compound | growth rescue
O=C(NN1C(=O)C2C3C=CC(C3)C2C1=O)c1ccco1 (centres undefined) | -6.66%
CCCCNC(=O)c1ccccc1NC(=O)C1=C(C)OCCS1 | 548% (active)
COc1ccc(N2C(=O)CC(Sc3n[nH]c(-c4ccc(C)cc4)n3)C2=O)cc1 (centres undefined) | 257%
COc1ccc(F)cc1S(=O)(=O)NCC(c1ccc2c(c1)OCO2)N1CCN(C)CC1 (centres undefined) | 72.2%
Cc1csc2nc(O)c(C(=O)NCCN3CCOCC3)c(=O)n12 | 25.8%
CCc1nn(-c2cc(Oc3cccc4ccccc34)nc(-c3ccccc3)n2)c(N)c1C#N | 20.3%
CC(=O)c1ccc(NC(=O)c2ccc(-n3cncn3)c([N+](=O)[O-])c2)cc1 | 62.2%
O=c1c2ccccc2nnn1CSc1nnnn1-c1ccccc1 | 0.362%
COc1ccc(C(=O)NCC2CCCN2S(=O)(=O)c2cccs2)cc1OC (centres undefined) | 134%
O=c1c2ccccc2nc(CSc2nnnn2-c2ccccc2)n1-c1ccccc1 | 1010% (active)
Cc1ccc(C)c(S(=O)(=O)Nc2cccc(-n3cnnn3)c2)c1 | -7.94%
COC(=O)c1scc(C)c1NC(=O)CSc1ccc(Cl)cc1 | -2.32%
CC(C)n1c(NCc2c[nH]c3ccccc23)nc2ccccc21 | 5.8%
COC(=O)c1cc2n(n1)CCCNC2=O | 0.35%
S=C(Nc1ccc(Br)cc1Cl)N1CCC2(CC1)OCCO2 | 14%
CN(CCc1ccccc1)c1ccc([N+](=O)[O-])cn1 | 9.85%
O=C(Cn1c(=O)sc2ccccc21)Nc1ccc2c(c1)OCCO2 | 284% (active)
Cc1ccc(NC(=O)Nc2cccnc2)cc1 | -4.18%
NC(=O)c1cc(S(=O)(=O)N2CCCC2)ccc1OCc1ccc(F)cc1 | 359% (active)
Cc1cc(C)cc(OCC(=O)NC(C)c2ccccc2)c1 (centres undefined) | 14.1%
N#Cc1c(-c2ccccc2)nc(SCc2ccc([N+](=O)[O-])cc2)[nH]c1=O | 10.6%
COc1ccc(OC)c(NC(=O)c2ccc3c(c2)C(=O)N(c2ccc(OC(C)=O)cc2)C3=O)c1 | -1.05%
COc1ccc(S(=O)(=O)N2CCOC2CNC(=O)C(=O)NCc2ccncc2)cc1C (centres undefined) | 392% (active)

Compound | growth rescue
COc1ccccc1CCNC(=O)C(=O)NCCC1CCCCN1S(=O)(=O)c1cccs1 (centres undefined) | -12.1%
CC1(C)S[C@@H]2[C@H](NC(=O)COc3ccccc3)C(=O)N2C1C(=O)OCc1ccccc1 (some centres undefined) | 343% (active)
CSc1nc(N(C)NC(=O)c2cccc(C)c2)c2ccccc2n1 | -1.55%
COc1cccc(CN(C)CC(=O)NCc2ccccc2Cl)c1OC | 10.7%
O=C(NCC(=O)N(c1ccccc1)C(C(=O)NCC1CCCO1)c1ccccc1)c1cccs1 (centres undefined) | 679% (active)
Cc1ccc2nc(NC(=O)CSc3nc(=O)n(CCCN(C)C)c4c3CCC4)sc2c1 | -6.26%
COc1ccccc1CNC(=O)COC(=O)CNS(=O)(=O)c1ccc(NC(C)=O)cc1 | -0.994%
CCCCCCC(=O)N(O)C1CC(=O)N(c2ccccc2)C1=O (centres undefined) | 321% (active)
Cc1ccc(-n2c(SCC(=O)NCCC3=CCCCC3)nc3n[nH]c(C)c3c2=N)cc1Cl | 4.94%
CCc1cccc(NC(=O)C2CCCN(S(=O)(=O)c3ccc4[nH]c(=O)ccc4c3)C2)c1 (centres undefined) | -9.11%
CCSC(C)CC1C/C(=N/O)c2c(C)noc2C1 (centres undefined) | 5.53%
O=C(Nc1ccc(-n2ccnc2P(=O)(O)c2ccccc2)cc1)c1ccccc1Br | 46.7%
Cc1ccc(-c2cn3cc([N+](=O)[O-])ccc3n2)cc1 | 25%
Cc1ccc(F)c(NC(=O)CCc2ccccc2)c1 | -0.553%
COC(=O)c1ccc(OC(=O)c2nn(C)cc2Cl)c(OC)c1 | -16.8%
COc1ccc(C(=O)COC(=O)Cn2cnc3c2c(=O)n(C)c(=O)n3C)c(OC)c1 | -7.8%
Cc1cc(C(F)(F)F)n2ncc(-c3ccccc3)c2n1 | 4.42%
COCCCN1C(=O)c2ccc(C(=O)OCC(=O)NCc3ccccc3OC)cc2C1=O | -4.61%
COc1ccc(Cl)cc1N(CC(=O)N1CCCCC1)S(C)(=O)=O | 316%
Cc1ccc(C(=O)OCC(=O)N2CCCCCC2)cc1S(=O)(=O)N1CCOCC1 | 6.73%
O=C1C=CN2CCCC2CC1 (centres undefined) | 51.5%
COC(=O)c1cc2occc2n1Cc1nc(-c2ccccc2C)oc1C | 611% (active)
CCn1cc(CN2CCN(CC(C)(C)C)C(CCO)C2)c2ccccc21 (centres undefined) | 2.63%

Compound | growth rescue
O=C(Nc1ccc(S(=O)(=O)Nc2ncccn2)cc1)C12CC3CC(CC(C3)C1)C2 | 35.6%
COc1cc(CN2CCNC(=O)C2CC(=O)NCCc2ncccc2C)cc(OC)c1 (centres undefined) | 662% (active)
CCCCNS(=O)(=O)c1ccc(S(=O)(=O)n2cnc3ccccc32)cc1 | -2.08%
Cn1c(=O)c2ccccc2n(CC(=O)Nc2ccc3c(c2)OCCO3)c1=O | 0.839%
O=C(COC(=O)c1ccc(F)cc1)NCCCc1ccccc1 | -3.97%
COc1cc(OC)cc(C(=O)Nc2nnc(SCC(=O)NCC3CCCO3)s2)c1 (centres undefined) | -5.99%
COC(=O)/C=C\C(=O)Nc1cccc([N+](=O)[O-])c1 | 362% (active)
CC(NC(=O)c1ccc(Cl)cc1)C(=O)N1CCCCC1 (centres undefined) | 434% (active)
CSc1ccc(S(=O)(=O)NC2CCCCC2)cc1 | 5.7%
Cc1ccc(N(C(=O)Cc2cccs2)C(C(=O)NCC2CCCO2)c2ccncc2)cc1 (centres undefined) | 5.34%
COc1cccc(CN(C)CC2CCCN(CCc3ccc(Cl)cc3)C2)c1OC (centres undefined) | 535% (active)
CCNc1nc(N)nc(Oc2ccc(OCC)nn2)n1 | 5.12%
Cc1ccc(Cn2c(SCC(=O)N/N=C/c3ccccc3OCC(=O)O)nc3ccccc32)cc1 | 29.2%
Cc1cccc(N(CC(=O)Nc2ccc(-c3nc4ccc(C)cc4s3)cc2)S(C)(=O)=O)c1 | -4.14%
CCN(CC)C(=O)CSC(Nc1cccc(F)c1)=C(C#N)C#N | 643% (active)
CCCc1c(C(=O)N/N=C(\C)CCc2ccc(OC)cc2)nnn1-c1nonc1N | 3.62%
CSc1nc2ccc(NC(=O)c3c(F)cccc3F)cc2s1 | 423% (active)
CCCCc1nccn1CCn1ccnc1CCCC | 1.48%
O=C(CSCc1ccc(Cl)cc1)N1CCN(Cc2ccc3c(c2)OCO3)CC1 | 194%
Cc1ccc(CN2CCCOCCS2(=O)=O)cc1 | -17.5%
COc1ccc(N(C)S(=O)(=O)c2cccc3nsnc23)cc1 | -12.6%
O=C(/C=C/c1cnc2ccccc2n1)NC1CCCCCC1 | 26.5%
Cc1cccc(-[n+]2c(-c3cccc(Br)c3)[nH]c3nc4ccccc4nc32)c1 | 655% (active)

Compound | growth rescue
Cc1ccc2c(c1)N(CC(=O)N1CCOCC1)C(=O)CO2 | 4.76%
CC(=O)c1ccc(N2CCN(C(=O)c3ccc4nc[nH]c4c3)CC2)cc1 | 10.1%
CC(C)Cc1nc(Cl)c(C#N)c2c1CCC2 | -9.85%
C/C(=N\NC(=O)C1(C)CC1(Br)Br)c1ccc(C)cc1C (centres undefined) | 8.98%
CCCCN(C(=O)COc1ccc(NC(C)=O)cc1)C1CCS(=O)(=O)C1 (centres undefined) | 0.599%
COC(=O)c1ccc2c(C(C)(C)O)c(C(C)(C)O)[nH]c2c1 | 6.47%
CC(=O)N1CCc2cc(Br)cc(S(=O)(=O)CCC(=O)Nc3c(C)n(C)n(-c4ccccc4)c3=O)c21 | 461% (active)
O=C(CCNC(=O)c1ccc(Cl)cc1)NC1CCCc2ccccc21 (centres undefined) | 118%
Cc1cc(C)n(CCC(=O)N2CCN(S(=O)(=O)c3ccc(C)c(C)c3)CC2)n1 | 315% (active)
O=C1C2N=NN(CC(=O)N3N=C(c4cccc5ccccc45)CC3c3ccccc3)C2C(=O)N1c1ccccc1 (centres undefined) | -6.23%
CC(=O)N1CCN(S(=O)(=O)c2ccc(C)c([N+](=O)[O-])c2)C1C(C)C (centres undefined) | -18.3%
CCOC(=O)c1c(C)nn(-c2ncccc2NC(=O)CCC(=O)O)c1C | -17.7%
Cc1ccc(S(=O)(=O)NC2CCCCCC2)cc1 | 297% (active)
CN(C(=O)COC(=O)Cc1ccccc1[N+](=O)[O-])C1CCS(=O)(=O)C1 (centres undefined) | -6.84%
O=C(NCc1ccccc1Cl)NC(=O)c1csc([N+](=O)[O-])c1 | -7.29%
Cc1cccn2c(=O)c3cc(C(=O)NCCN4CCOCC4)c(=N)n(Cc4cccnc4)c3nc12 | -5.56%
CC(=O)Oc1ccccc1C1=NN(C(C)=O)C(c2ccccc2)C1 (centres undefined) | -0.218%
Cc1ccc(CC2CC(=O)N(c3cc(C)ccc3C)C2=O)cc1 (centres undefined) | -12%
O=C(c1ccc(N2CCOCC2)c([N+](=O)[O-])c1)N1CCN(c2ccccc2F)CC1 | -2.08%
O=C(c1ccc(F)cc1)n1c(=S)nc2ccccn21 | -34.1%
